AmpC inh no detg: qHTS Inhibitors of AmpC Beta-Lactamase (assay without detergent). P00811. AmpC nitrocefin hydrolysis, absorbance 480 nm, 0.0001% Triton. Potency, µM (top dose mostly 57.1 µM), hits mostly inhibitors. 330,000 compounds, 0.52% hits. AID 485341, 2010; also: nearly all actives have a fitted effect of over 20% in size
Target sequence (P00811 whole entry, looked up): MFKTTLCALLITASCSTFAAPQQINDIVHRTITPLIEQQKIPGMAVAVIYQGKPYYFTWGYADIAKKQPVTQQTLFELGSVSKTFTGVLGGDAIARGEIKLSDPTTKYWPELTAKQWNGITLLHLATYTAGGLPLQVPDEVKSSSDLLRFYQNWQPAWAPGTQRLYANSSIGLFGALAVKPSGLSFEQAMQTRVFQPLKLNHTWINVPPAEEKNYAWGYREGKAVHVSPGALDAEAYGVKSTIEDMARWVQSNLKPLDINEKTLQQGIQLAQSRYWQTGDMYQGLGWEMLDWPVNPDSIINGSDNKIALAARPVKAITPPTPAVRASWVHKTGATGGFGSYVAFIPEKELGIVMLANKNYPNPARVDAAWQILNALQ
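AmpC (5.3 nM in the dispensed reagent) in 20 mM phosphate pH 7.0 with 0.01% (detergent screen) or 0.0001% Triton X-100 was preincubated with compounds for 15 min at room temperature. Nitrocefin was then added from an 800 uM solution, and hydrolysis was followed at 480 nm.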
Vaccinia mCherry: qHTS for Stage-Specific Inhibitors of Vaccinia Orthopoxvirus: mCherry Reporter Primary qHTS | Vaccinia virus mCherry reporter infection, fluorescence | Potency, µM (titrated, usually from 36.5 µM), most hits filed as inhibitors | 310,000 compounds, 0.63% hits | AID 720579, 2013; calls by dose curve; tested in A549 cells; also: nearly all actives have a fitted effect of over 35% in size
AmpC inh detg: qHTS Inhibitors of AmpC Beta-Lactamase (assay with detergent); Potency, µM (series often up to 114 µM), actives largely listed as inhibitors; AmpC hydrolysis of nitrocefin, absorbance 480 nm, 0.01% Triton; 370,000 compounds, 0.041% hits; also: nearly all actives have a fitted effect of over 25% in size
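AmpC (5.3 nM in the dispensed reagent) in 20 mM phosphate pH 7.0 with 0.01% (detergent screen) or 0.0001% Triton X-100 was preincubated with compounds for 15 min at room temperature. Nitrocefin was then added from an 800 uM solution, and hydrolysis was followed at 480 nm.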
Vaccinia Venus: qHTS for Stage-Specific Inhibitors of Vaccinia Orthopoxvirus: Venus Reporter Primary qHTS | AID 720580, 2013 | Vaccinia virus Venus reporter expression, fluorescence | Potency, µM (series often up to 36.5 µM), hits mostly inhibitors | 330,000 compounds, 0.46% hits; calls by dose curve; tested in A549 cells; also: nearly all actives have a fitted effect of over 30% in size
Hits are given with their value; 0 = inactive; ? = inconclusive; - = not tested or not shown; ! = not confirmed by another sample; [ ] = dose if it differs, or a comment. Hits are enriched below; roughly 1.1% of the tested compounds scored in any of these assays. Unless noted, calls follow the shape of the dose curve; as a rule, active = well fitted curve in the direction sought with a large enough effect; inconclusive = small, poorly fitted or top-dose-only effect, or another doubt; inactive = no such curve, though single readings can be large; an effect the other way counts as inactive or inconclusive.

SMILES | AmpC inh no detg | Vaccinia mCherry | AmpC inh detg | Vaccinia Venus
C=C1CCC[C@]2(C)C[C@H]3OC(=O)C(CNC(C)CCCC(C)C)[C@H]3CC12 (stereo partly specified) | 0 | ? | 0 | 7.1µM
COc1cc(=O)n2c(c1C(=O)N(C)Cc1nonc1C)CCN(Cc1ccccc1F)CC2 | - | 0 | - | 0
Cc1ccc(C(=O)NC(=S)Nc2ccc(Oc3ccc(Cl)cc3)cc2)cc1 | 0 | - | 0 | 0
Fc1cccc(/C=N/Nc2nncc3ccccc23)c1 | 0 | - | 0 | -
C[C@@H]1C[C@@H]2OC(=O)[C@]3(C)[C@H]2[C@@H](OC3(C)O)[C@]2(C)C(=O)C=C[C@H]12 (stereo partly specified) | 0 | 0 | 0 | ?
COC1=C(N)C(=O)c2nc(-c3nc(C(=O)O)c(C)c(-c4ccc(OC)c(OC)c4O)c3N)ccc2C1=O | 0 | 0.708µM | 0 | 0.631µM
CCCC[C@@H]1CNCCN1CCc1cc(C(F)(F)F)cc(C(F)(F)F)c1 | 0 | 0 | 0 | ?
CC[C@H]1CN2CCc3cc(OC)c(OC)cc3C2C[C@@H]1C[C@H]1NCCc2cc(OC)c(OC)cc21 (stereo partly specified) | - | 0.501µM | - | 0.891µM
CC(C)n1cnc2c(N(C)c3ccccc3)nc(N(CCN(C)C)Cc3ccccc3)nc21 | 0 | ? | 0 | 13µM
Cc1cc(C)nc(SCc2ccc(C(=O)NNC(=O)Nc3cccc(Cl)c3)cc2)n1 | 0 | 14µM | 0 | 11µM
N#Cc1c(SCC(=O)Nc2nc3ccccc3s2)sc2c(O)cc(=O)[nH]c12 | 0 | - | 0 | -
Oc1cc2cc(-c3csc(-c4ccc(F)cc4)n3)cc3c2n1CCC3 | - | 0 | - | 0
N#C/C(=C\c1c(Cl)cccc1Cl)c1nc2ccccc2[nH]1 | 11.2µM | 0 | 0 | 0
Cc1nc(C)n(CC(=O)NCC2Cc3cc(-c4ccsc4)cc(Cl)c3O2)n1 (stereo unspecified) | - | 0 | - | 0
CCCCCOc1ccc(Br)cc1/C(C)=N/NC1=NCCN1 | 0 | ? | 0 | 13µM
COc1ccc(CNC(=O)C2CCN(c3nnc(C)c4c(C)n(-c5ccc(C)cc5)nc34)CC2)cc1 | - | 0 | 0 | 0
COC(=O)C1(C(F)(F)F)N=C2Sc3ccccc3N2C(N2CCOCC2)=N1 (stereo unspecified) | 0.32µM | 0 | 0 | 0
COc1cc(/C=C(/C)[N+](=O)[O-])ccc1OCc1ccccc1Cl | 0 | ? | 0 | 11.2µM
O=C(CCl)Nc1cc(SCC(O)CO)cc([N+](=O)[O-])c1 (stereo unspecified) | 0 | 2.8µM | 0 | 4µM
N=c1n(CCN2CCCCC2)c2ccccc2n1CC(O)c1ccc(Cl)c(Cl)c1 (stereo unspecified) | 0 | ? | 0 | 11µM
C[C@@H]1CN(Cc2ccc3c(c2)CN(C(=O)CCc2nc4ccc(F)cc4[nH]2)CCO3)C[C@H](C)O1 | - | 0 | - | 0
Cc1cc(C)c(S(=O)(=O)/N=C2\C=C(NS(=O)(=O)c3ccccc3)C(=O)c3ccccc32)c(C)c1 | 0 | ? | 0 | 0
Cc1ccc(Cl)cc1NC1=C/C(=N\S(=O)(=O)c2cccs2)c2ccccc2C1=O | 0 | 25.1µM | 0 | ?
Cc1cc(C)nc(-n2ncc3c2CC(c2cccc(Cl)c2)CC3=O)n1 (stereo unspecified) | 0 | 10µM | 0 | ?
Cc1cc(C(=O)CSc2nnnn2-c2ccccc2)c(C)n1-c1ccc2c(c1)OCO2 | 0 | 0 | 0 | 0
SMILES | AmpC inh no detg | Vaccinia mCherry | AmpC inh detg | Vaccinia Venus
CC(C)(C)[C@H]1CCC(=O)N(CCSc2ccc(Br)cc2)CC1 | - | 0 | - | 0
CC(C)Oc1ccc(C(=O)NC2CCCCC2)cc1 | 0 | - | 0 | 0
Cc1ccccc1C1(CC(=O)N2CCCCC2c2cccnc2)CC(=O)N(C2CCCC2)C1=O (stereo unspecified) | - | 0 | - | 0
Cc1ccc(OCCn2cc(C(=S)N3CCCC3)c3ccccc32)cc1C | 0 | 4µM | 0 | 0
C=CC(=O)N1C/C=C\C(c2ccc(OC)cc2)N(Cc2ccc(F)cc2)C(=O)C1 (stereo unspecified) | 0 | ? | 0 | 0.891µM
O=C(N/N=C/c1ccc(Cl)cc1Cl)c1ccc(-n2cnnn2)cc1 | 0 | - | ? | -
CCCCSc1nnc(-c2c[nH]c3ccccc23)n1C | 0 | 0 | 0 | 0
Cc1ncc2c(c1CNC(=O)c1ccc3c(c1)OCO3)CCN(C(=O)c1noc3c1CCCC3)C2 | - | 0 | - | 0
COc1cccc2cc(C(=O)CS(=O)(=O)c3ccc(Cl)cc3)c(=O)oc12 | 15.8µM | - | 0 | -
Cc1nc(Nc2nc(CSc3nc4ccccc4[nH]3)cc(=O)[nH]2)nc2ccccc12 | 0 | 10µM | 0 | 10µM
C(=N\Nc1ncnc2sc3c(c12)CCC3)/c1cccs1 | 0 | - | 0 | -
Cn1ccnc1C1CCCCN1C(=O)CN1Cc2ccccc2OC(c2ccccc2F)C1 (stereo unspecified) | - | 0 | - | 0
COc1cc(C(=O)N/N=C(\c2ccccc2)c2ccccn2)cc(OC)c1OC | 0 | - | 0 | -
CCC1CSC(Nc2ccc(C(=O)/C=C/c3ccc(OC)c(OC)c3)cc2)=N1 (stereo unspecified) | 0 | 11.2µM | 0 | ?
C=CCSc1nnc(C2CCCN(Cc3ccccc3O)C2)n1C (stereo unspecified) | - | 0 | - | 0
Cc1cccc(NS(=O)(=O)c2ccc(C)c(C(=O)OCC(=O)Nc3cc(C)on3)c2)c1 | 0 | 22.4µM | ? | 0
COc1ccccc1/C=C1\SC(=S)N(CCC(=O)NNC(=O)c2ccccc2O)C1=O | 16µM | 0 | 0 | 0
CC(OC(=O)c1ccc(NS(=O)(=O)c2ccc3[nH]c(=O)[nH]c3c2)cc1)C(=O)Nc1ccc(Cl)cc1 (stereo unspecified) | 0 | 0 | 0 | 0
O=C(Cc1ccc(OCCCc2ccccc2)cc1)NO | - | 0 | - | 0
Cc1ccc(NC(=S)N/N=C2/CCCCc3ccccc32)cc1 | ? | ? | 0 | 0[7.34 µM]
CN(C)c1ccc(/C=C2\NC(=O)NC2=O)cc1 | - | 0 | - | 0
Cc1cc(O)cc2c1C1CCC3(C)C(=O)CCC3C1C=C2 (stereo unspecified) | - | 1.78µM | - | ?
Cc1ccc(NC2=C/C(=N\S(=O)(=O)c3cccs3)c3ccccc3C2=O)c(C)c1 | ? | 10µM | 0 | 6.31µM
C=CCc1ccc(OC)cc1 | 0 | 2.2µM! | 0 | 4µM!
C(=Cc1c[nH]c2ccccc12)c1ccc2ccccc2n1 | - | 0.71µM | - | 0
SMILES | AmpC inh no detg | Vaccinia mCherry | AmpC inh detg | Vaccinia Venus
C[C@@H]1O[C@@H](O[C@H]2C[C@@H](O)[C@]3(CO)[C@H]4[C@H](O)C[C@]5(C)[C@@H](C6COC(=O)C6)CC[C@]5(O)[C@@H]4CC[C@]3(O)C2)[C@H](O)[C@H](O)[C@H]1O (stereo partly specified) | 0 | 1.1µM | 0 | 1.1µM
C=CCC[C@@H](Cc1ccc(F)cc1)C(=O)OC[C@@H](Cc1c[nH]c2ccccc12)NC(=O)[C@H](CC=C)CC(=O)N(CCO)Cc1ccccc1 | 0 | ? | - | 14µM
CC(=O)NCC(=O)NCC1Cc2cc(C)cc(-c3ccccn3)c2O1 (stereo unspecified) | - | 0 | - | 0
CN(C(=O)COc1ccccc1C(=O)NCCOc1ccccc1)c1ccccc1 | 0 | ? | 0 | 11µM
Cc1ccc2[nH]c(=O)c(C3C(C#N)=C(N)Oc4c3ccc3cccnc43)cc2c1 (stereo unspecified) | 0 | 10µM | 0 | ?
Cc1cc(C(=O)CSc2nnnn2-c2ccc(O)cc2)c(C)n1Cc1ccc2c(c1)OCO2 | 2.24µM | - | 0 | -
CCCCNC(=O)C(CC)n1c(SCc2cccc(F)c2)nc2ccncc21 (stereo unspecified) | - | 0 | - | 0
O=c1cnnc(N/N=C/c2ccccn2)[nH]1 | 0 | 2.24µM | 0 | 0
COc1nn(-c2ccccc2)c(=O)c(Cl)c1Cl | 0 | ? | ? | 28µM

Bioassay records deposited in PubChem by National Center for Advancing Translational Sciences (NCATS).
